Laboratory results published in PubChem BioAssay (NCATS).
“And” between values parts separate entries of the source, which are not always exact repeats. Equal values may be shown once. Inconclusive results are not listed. The source made the active and inactive calls. Unless noted, calls come from the whole dose curve; as a rule, active = well fitted curve in the direction sought with a large enough effect; inconclusive = small, poorly fitted or top-dose-only effect, or another doubt; inactive = no such curve, though single readings can be large; an effect the other way counts as inactive or inconclusive.

What was measured:
[1] = Cell Viability - BJ (AID 421; calls by dose curve;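 note: potency is the fitted concentration of half-maximal effect; cells exposed to compound for 40 hours at 37 °C before readout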); conditions: BJ fibroblast viability, qHTS
In short: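 Cytotoxicity as drop in intracellular ATP (CellTiter-Glo, 20 min RT) after 40 hr compound exposure of BJ fibroblasts at 37 °C. Titrations scaled between DMSO and 100 uM tamoxifen, Hill-fitted for AC50.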

[2] = Cell Viability - HUV-EC-C (AID 542); conditions: HUV-EC-C endothelial cell viability, qHTS; series mostly up to 92.2 µM; note: % is set by controls: 0 for no effect and ±100 for the full control effect; nearly all actives have a fitted effect of over 35% in size
In short: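 HUV-EC-C normal human vascular endothelial cells, 1000 cells/well, pre-incubated 5 hr at 37 °C, then exposed to compounds for 40 hr at 37 °C in complete medium. Viability measured as intracellular ATP by CellTiter-Glo luminescence; AC50 from Hill fits.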

[3] = Cellular Toxicity (caspase-3) HUV-EC-C (AID 656); conditions: HUV-EC-C cells, caspase-3 activation (apoptosis), vehicle = 0, 100 µM tamoxifen = 100%; series mostly up to 92.2 µM
In short: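 HUV-EC-C cells (1000/well) in complete medium, compound-treated 16 h at 37 °C; caspase-3/7 activity read by Caspase-Glo 3/7 luminescence. Normalized to DMSO (basal) and 100 uM tamoxifen (100%); AC50 from Hill-equation concentration-response fits.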

[4] = Cellular Toxicity (caspase-3) MRC-5 (AID 659); conditions: MRC-5 cells, luminescence, normalized: DMSO 0%, 10 µM staurosporine 100%; series mostly up to 91.7 µM
In short: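 Concentration-dependent caspase 3/7 activation is measured in human normal lung fibroblasts (MRC-5) following 16-hour treatment. AC50 values come from standard Hill-equation modeling of luminescence normalized to DMSO and 10 uM staurosporine.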

[5] = Cellular Toxicity (caspase-3) Mesangial (AID 660); conditions: mesangial cells, normalized: DMSO 0%, 100 µM tamoxifen 100%; series mostly up to 91.7 µM;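 note: cells exposed to compound for 16 h before the caspase read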
In short: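 Human renal glomerular mesangial cells (1000/well) were treated with compounds for 16 h at 37 °C in complete medium, then caspase 3/7 activity was read by Caspase-Glo luminescence. Data were normalized to DMSO and 100 uM tamoxifen; AC50 from Hill fits.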

[6] = Cellular Toxicity (caspase-3) SK-N-SH (AID 661); conditions: SK-N-SH caspase-3 activation, qHTS; series mostly up to 91.7 µM
In short: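 SK-N-SH human neuroblastoma cells (1500/well) were treated with compounds for 16 hr at 37 °C in complete medium; caspase 3/7 activity was read by Caspase-Glo luminescence. AC50 came from Hill fits of data normalized to DMSO and 10 uM staurosporine.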

[7] = Cellular Toxicity (caspase-3) Hek293 (AID 664); conditions: HEK293 caspase-3 activation, DMSO = 0%, 100 µM tamoxifen = 100%; at 92.2 µM (top of the series);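 note: cells exposed to compound for 16 h at 37 °C before readout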
In short: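 HEK293 cells were exposed to compounds in complete medium for 16 hr at 37 °C, then caspase-3/7 activity was read by Caspase-Glo 3/7 luminescence after 20 min at room temperature. Data normalized to DMSO and 100 uM tamoxifen; AC50 from Hill fits.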

[8] = Cellular Toxicity (caspase-3) NIH 3T3 (AID 666); conditions: NIH 3T3 caspase-3 activation, apoptosis/toxicity; series mostly up to 92.2 µM;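 note: caspase signal read after 16 h compound exposure; 0% = DMSO basal and 100% = 100 µM tamoxifen stimulation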
In short: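 Mouse NIH 3T3 fibroblasts (1000 cells/well) were treated with compound for 16 hr at 37°C in complete medium; caspase-3/7 activity was read by Caspase-Glo luminescence. Normalized to DMSO and 100 uM tamoxifen; AC50 from Hill fits.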

[9] = MultiTox-Fluor Cytotoxicity Assay - LYMP1-001 - Dead Cells (AID 946); conditions: LYMP1-001 lymphoblastoid cells, dead-cell protease fluorescence; series mostly up to 92.2 µM
In short: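 Cytotoxicity as increased dead-cell protease fluorescence (bis-AAF-R110, 485/520 nm), read 60 min after MultiTox-Fluor reagent. Human lymphoblastoid line exposed 16 h; Hill-fitted AC50, with DMSO as 0% and 15 uM tetraoctylammonium bromide as 100%.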

[10] = Cell Viability - LYMP1-002 - Assay at 16 hr (AID 948); conditions: LYMP1-002 lymphoblastoid cell viability; series mostly up to 92.2 µM;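 note: 0% = DMSO alone and full effect = 92 µM tetraoctylammonium bromide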
In short: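 LYMP1-002 human lymphoblastoid cells, 2500/well, were treated with compounds for 16 hr at 37 C in complete medium. Viability was read as intracellular ATP by CellTiter-Glo luminescence, and AC50 was derived from a Hill fit to concentration-response data.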

[11] = MultiTox-Fluor Cytotoxicity Assay - LYMP1-003 - Live Cells (AID 962); conditions: LYMP1-003 lymphoblastoid cells, MultiTox-Fluor live-cell protease fluorescence; series mostly up to 92.2 µM;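 note: 0% = DMSO only and full loss = 92 µM tetraoctylammonium bromide; cytotoxic hits lower the live-cell protease signal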
In short: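 LYMP1-003 human lymphoblastoid cells (2500/well) in complete medium were preincubated 5 hr at 37 C, then exposed to compounds for 16 hr at 37 C. Live-cell protease cleavage of GF-AFC read by fluorescence (Ex/Em 405/510); AC50 from Hill fits.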

[12] = Cell Viability - LYMP2-003 (AID 965); conditions: LYMP2-003 lymphoblastoid cell viability; series mostly up to 92.2 µM;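 note: cells exposed to compounds for 24 h before reading; 0% = DMSO only and full effect = 92 µM tetraoctylammonium bromide; nearly all actives have a fitted effect of over 50% in size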
In short: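 Human lymphoblastoid LYMP2-003 cells, 2500/well, exposed to compounds for 24 h at 37 C in complete medium. Viability read as intracellular ATP by CellTiter-Glo luminescence; AC50 from Hill-equation fits of qHTS concentration-response data.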

[13] = Cell Viability - LYMP2-013 (AID 970); conditions: LYMP2-013 lymphoblastoid cells viability; series mostly up to 92.2 µM;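 note: 0% = DMSO only and full inhibition = tetraoctylammonium bromide control; nearly all actives have a fitted effect of over 55% in size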
In short: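 Human lymphoblastoid cells, 2500/well, were preincubated 5 hr at 37 C, then treated with compounds for 24 hr at 37 C in complete medium. Intracellular ATP was read by CellTiter-Glo luminescence; AC50 from Hill-equation fits of concentration-response data.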

[14] = Cell Viability - LYMP2-015 (AID 971); conditions: LYMP2-015 lymphoblastoid cell viability; series mostly up to 92.2 µM;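 note: 0% = DMSO only and full effect = 92 µM tetraoctylammonium bromide; nearly all actives have a fitted effect of over 55% in size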
In short: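 Human lymphoblastoid cells (2500/well) in complete medium were preincubated 5 hr at 37 C, then compound-treated 24 hr at 37 C. Intracellular ATP was read by CellTiter-Glo luminescence after 30 min at room temperature; AC50 came from Hill-equation concentration-response fits.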

[15] = Cell Viability - LYMP2-017 (AID 972); conditions: LYMP2-017 lymphoblastoid cell viability; series mostly up to 92.2 µM; note: % is set by controls: 0 for no effect and ±100 for the full control effect; nearly all actives have a fitted effect of over 55% in size
In short: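 Human lymphoblastoid cells (2500/well) were seeded in complete medium, held 5 hr at 37 C, then exposed to compounds for 24 hr at 37 C. Intracellular ATP was read by CellTiter-Glo luminescence after 30 min at room temperature, with AC50 values from Hill-equation fits.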

[16] = Cell Viability - LYMP2-007 (AID 979); conditions: LYMP2-007 lymphoblastoid cell viability; series mostly up to 92.2 µM;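 note: cells exposed to compound for 24 h before reading; 0% = DMSO only and the negative end = 92 µM tetraoctylammonium bromide; nearly all actives have a fitted effect of over 60% in size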
In short: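 Human lymphoblastoid cells (2500/well) were plated in complete medium, incubated 5 hr at 37 C, then exposed to compounds for 24 hr at 37 C. Intracellular ATP was read by CellTiter-Glo luminescence after 30 min at room temperature; AC50 from Hill fits.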

[17] = qHTS Assay for Identification of Small Molecule Inducers of Hypoxia Response (AID 2120; active = well fitted curve in the direction sought with a large enough effect in the signal ratio, with a control signal flat, not every such curve was filed as active; the % refers to the signal ratio; note: 0% is about no effect); conditions: hypoxia response reporter cells, beta-lactamase ratio readout; series mostly up to 104 µM
In short: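 HRE-beta-lactamase reporter in CellSensor HRE-bla ME-180 cells, 2500 cells/well in Opti-MEM with 0.5% dialyzed FBS; compounds tested as titration series, 17 h at 37 degrees C. CCF4 substrate 2.5 h at room temperature; AC50 from 460/530 nm ratio.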

[18] = molecular target: Peroxisome proliferator-activated receptor alpha (Homo sapiens) (UniProt Q07869); experiment: qHTS assay for small molecule agonists of the peroxisome proliferator-activated receptor alpha (PPARalpha) signaling pathway (AID 651778); conditions: PathHunter PPARalpha complementation, chemiluminescence, 6 h; hits give high values; note: % of control where 0% means no effect
In short: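 Chemiluminescence from complemented enzyme reported PPARalpha activation in cells after 6 hr of compound treatment at 37 C. The detection reagent was incubated for 60 min at room temperature, and compounds were scored as agonists.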

[19] = qHTS assay for small molecule agonists of the antioxidant response element (ARE) signaling pathway measured by Nrf2-dependant transcriptional activity - cell viability counter screen (AID 720653; active = well fitted curve in the direction sought with a large enough effect in the repeat runs; an effect the other way counts as inactive or inconclusive; note: % is set by controls: 0 for no effect and ±100 for the full control effect); conditions: ARE-bla HepG2 viability, CellTiter-Glo ATP luminescence, 16 h; hits give low values
In short: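 Cytotoxicity counter screen: intracellular ATP quantified by CellTiter-Glo luminescence in the same ARE-bla HepG2 plates, after 16 h compound exposure and a 2 h beta-lactamase substrate step.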

[20] = qHTS assay for cell viability of the p53RE-bla HCT-116 cell line (AID 743292); conditions: p53RE-bla HCT-116 viability, ATP luminescence, 16 h; series mostly up to 95 µM; note: % is set by controls: 0 for no effect and ±100 for the full control effect; nearly all actives have a fitted effect of over 55% in size
In short: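 Luminescent ATP quantitation (CellTiter-Glo) served as the viability read-out; reagent was added after 16 h compound exposure at 37 C and read after 30 min at room temperature. Cells: p53RE-bla HCT-116, 4,000 per well.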

Peroxisome proliferator-activated receptor alpha (Homo sapiens), sequence (Q07869 whole entry, looked up): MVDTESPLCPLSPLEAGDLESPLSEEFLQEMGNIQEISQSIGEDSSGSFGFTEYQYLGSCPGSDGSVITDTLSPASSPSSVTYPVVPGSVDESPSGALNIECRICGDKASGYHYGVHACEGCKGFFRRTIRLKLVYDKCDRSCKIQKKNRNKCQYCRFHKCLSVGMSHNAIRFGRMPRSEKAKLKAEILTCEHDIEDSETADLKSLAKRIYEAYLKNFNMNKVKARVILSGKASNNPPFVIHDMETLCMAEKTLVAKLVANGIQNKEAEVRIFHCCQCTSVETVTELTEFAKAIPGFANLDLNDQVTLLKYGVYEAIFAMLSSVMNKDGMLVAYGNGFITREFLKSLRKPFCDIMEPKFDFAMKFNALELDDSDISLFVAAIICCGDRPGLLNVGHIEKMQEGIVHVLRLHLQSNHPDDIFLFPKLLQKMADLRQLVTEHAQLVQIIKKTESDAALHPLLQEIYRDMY

Nc1ccc(-c2ccc(N)cc2)cc1
inactive: Potency [1] > 92 µM | Potency [2] | outcome [3] | outcome [4] | outcome [5] | Potency [6] | caspase-3 activation [7] 0.43% | Potency [8] | outcome [9] | outcome [10] | outcome [11] | Potency [12] | Potency [13] | Potency [14] | Potency [15] | Potency [16] | Potency [17] | max response [18] -0.279% | max response [19] -3.71% | Potency [20]

CCCCOC(=O)c1ccccc1N
inactive: Potency [1] > 92 µM | Potency [2] | outcome [3] | outcome [4] | outcome [5] | Potency [6] | caspase-3 activation [7] 0.422% | Potency [8] | outcome [9] | outcome [10] | outcome [11] | Potency [12] | Potency [13] | Potency [14] | Potency [15] | Potency [16] | Potency [17] | max response [18] -4.62% | max response [19] 4.85% | Potency [20]

C=C(Cl)CSC(=S)N(CC)CC
inactive: Potency [1] > 92 µM | Potency [2] | outcome [3] | outcome [4] | outcome [5] | Potency [6] | caspase-3 activation [7] 0.963% | Potency [8] | outcome [9] | outcome [10] | outcome [11] | Potency [13] | Potency [14] | Potency [16] | Potency [17] | max response [18] 11.5% | max response [19] -13% | Potency [20]

Nc1cccc(Cl)c1
inactive: Potency [1] > 92 µM | Potency [2] | outcome [3] | outcome [4] | outcome [5] | Potency [6] | caspase-3 activation [7] 5.51% | Potency [8] | outcome [9] | outcome [10] | outcome [11] | Potency [12] | Potency [13] | Potency [14] | Potency [15] | Potency [16] | Potency [17] | max response [18] 0.632% | max response [19] 2.22% | Potency [20]

CCCCC#N
inactive: Potency [1] > 92 µM | Potency [2] | outcome [3] | outcome [4] | outcome [5] | Potency [6] | caspase-3 activation [7] -1.9% | Potency [8] | outcome [9] | outcome [10] | outcome [11] | Potency [12] | Potency [13] | Potency [14] | Potency [15] | Potency [16] | Potency [17] | max response [18] -3.73% | max response [19] -5.38% | Potency [20]

Nc1ncc([N+](=O)[O-])s1
inactive: Potency [1] > 92 µM | Potency [2] | outcome [3] | outcome [4] | outcome [5] | Potency [6] | caspase-3 activation [7] -1.64% | Potency [8] | outcome [9] | outcome [10] | outcome [11] | Potency [12] | Potency [13] | Potency [14] | Potency [15] | Potency [16] | Potency [17] | max response [18] 7.02% | max response [19] 0.285% | Potency [20]

CCOC(=O)CC(SP(=O)(OC)OC)C(=O)OCC (stereo not drawn)
inactive: Potency [1] > 92 µM | Potency [2] | outcome [3] | outcome [4] | outcome [5] | Potency [6] | caspase-3 activation [7] 1.27% | Potency [8] | outcome [9] | outcome [10] | outcome [11] | Potency [12] | Potency [13] | Potency [14] | Potency [15] | Potency [16] | Potency [17] | max response [18] -2.03% and -3.38% | max response [19] 0.403% and 18.9% | Potency [20]
